{
  "source": "PubChem BioAssay (NCATS)",
  "key": {"[1]": {"experiment": "Cell Viability - BJ (AID 421; calls by dose curve;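 also: potency is read from the fitted curve at half-maximal effect; cells exposed to compound for 40 hours at 37 °C before readout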)", "conditions": "BJ fibroblast viability, qHTS", "how_it_was_run": "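Luminescent ATP signal (CellTiter-Glo, 20 min at room temperature) served as the read-out of viable BJ cells after 40 hours of compound treatment. Responses were scaled between DMSO and 100 uM tamoxifen, and AC50 values were obtained by Hill modeling.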"}, "[2]": {"experiment": "Cell Viability - Jurkat (AID 426;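 active = dose-dependent loss of cell ATP signal giving a full or clear fitted curve, ranked by lower potency value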; also: potency is read from the fitted curve at half-maximal effect)", "conditions": "qHTS", "how_it_was_run": "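Cytotoxicity taken as drop in cellular ATP (CellTiter-Glo luminescence, 20 min room temperature) after 40 hr, 37C treatment of 5000 Jurkat Clone E6-1 cells per well; concentration-response fitted with Hill equation for AC50.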"}, "[3]": {"experiment": "Cell Viability - Hek293 (AID 427;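 active = compounds whose dose-response curve shows a full or clear partial loss of cell viability, called from curve shape rather than a numeric limit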;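 also: potency is read from the fitted curve at half-maximal effect; cells exposed to compound for 40 hours at 37 °C before reading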)", "conditions": "qHTS", "how_it_was_run": "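Luminescent ATP read-out (CellTiter-Glo, 20 min RT) after 40 hr compound exposure at 37 °C in complete medium. Signal normalized to DMSO (basal) and 100 uM tamoxifen (100% inhibition); concentration-response fitted with the standard Hill equation to give AC50.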"}, "[4]": {"experiment": "Cell Viability - HepG2 (AID 433; calls by dose curve; also: potency is read from the fitted curve at half-maximal effect)", "conditions": "qHTS", "how_it_was_run": "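Cytotoxicity read as ATP loss (CellTiter-Glo luminescence) after 40 hr compound exposure of HepG2, 1500 cells/well, 37 °C. AC50 by Hill equation; 0% set by DMSO, 100% inhibition by 100 uM tamoxifen.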"}, "[5]": {"experiment": "Cell Viability - MRC5 (AID 434; calls by dose curve;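 also: potency is read from the fitted curve at half-maximal effect; potency reflects cytotoxicity seen as loss of intracellular ATP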)", "conditions": "MRC5 lung fibroblast viability, qHTS", "how_it_was_run": "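ATP luminescence read-out (CellTiter-Glo, 20 min RT) after 40 hr, 37 °C compound exposure of 1500 MRC5 cells/well. Data normalized to DMSO (basal) and 100 uM tamoxifen (100% inhibition); AC50 from standard Hill equation.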"}, "[6]": {"experiment": "Cell Viability - SK-N-SH (AID 435; calls by dose curve; also: potency is read from the fitted curve at half-maximal effect)", "conditions": "SK-N-SH neuroblastoma cell viability qHTS", "how_it_was_run": "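qHTS cytotoxicity: CellTiter-Glo ATP luminescence after 40 h compound exposure of human neuroblastoma SK-N-SH cells at 37 °C. AC50 derived by Hill-equation fitting, with DMSO as basal and 100 uM tamoxifen as full inhibition.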"}, "[7]": {"molecular_target": "Cytochrome P450 1A2 (Homo sapiens) (UniProt P05177)", "sequence (P05177 whole entry, looked up)": "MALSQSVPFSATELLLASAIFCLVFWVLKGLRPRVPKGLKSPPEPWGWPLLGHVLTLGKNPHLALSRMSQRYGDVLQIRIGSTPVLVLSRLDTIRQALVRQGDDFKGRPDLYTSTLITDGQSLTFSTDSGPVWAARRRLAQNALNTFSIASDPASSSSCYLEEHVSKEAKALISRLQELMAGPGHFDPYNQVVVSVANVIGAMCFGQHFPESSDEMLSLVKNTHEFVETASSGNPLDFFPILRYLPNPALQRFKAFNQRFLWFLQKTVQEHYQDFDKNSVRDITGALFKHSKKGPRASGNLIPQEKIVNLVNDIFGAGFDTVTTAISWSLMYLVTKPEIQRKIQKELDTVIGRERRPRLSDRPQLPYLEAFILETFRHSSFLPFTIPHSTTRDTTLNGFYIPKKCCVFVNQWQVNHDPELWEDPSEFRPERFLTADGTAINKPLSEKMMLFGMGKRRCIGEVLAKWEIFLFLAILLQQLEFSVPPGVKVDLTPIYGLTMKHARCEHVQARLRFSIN", "experiment": "p450-cyp1a2 (AID 410; calls by dose curve; also: potency is read from the fitted curve at half-maximal effect)", "conditions": "recombinant CYP1A2, luciferin-ME demethylation, luminescence; series mostly up to 25.6 µM", "how_it_was_run": "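Luminescent demethylation readout: Luciferin-ME (100uM, equal to Km) turned over by 20nM CYP1A2 for 60 min at room temperature after NADPH regeneration addition, following 10 min compound preincubation. Normalization used 57 uM furafylline as full inhibition.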"}, "[8]": {"experiment": "AP1 Signaling Pathway (AID 357); also: % is scaled to controls: 0 for no effect and ±100 for the full control effect", "conditions": "ME-180 AP-1-bla reporter, EGF-induced, beta-lactamase ratio, 5 h; series mostly up to 17.2 µM", "how_it_was_run": "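First, ME-180 AP-1-bla cells were cultured overnight at 37 °C in low-serum Opti-MEM. Next, titrated compounds with EC50 EGF were incubated 5 hours. Finally, CCF4 was added for 2.5 hours and the 460/530 nm ratio recorded.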"}, "[9]": {"experiment": "NFAT Signaling Pathway (AID 444);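 also: carbachol stimulus at about its EC50 of 1 µM final; % is scaled to controls: 0 for no effect and ±100 for the full control effect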", "conditions": "Jurkat NFAT-bla M1, carbachol, beta-lactamase ratio, 5 h; at 17.2 µM (top of the series) unless noted", "how_it_was_run": "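Jurkat cells with NFAT-driven β-lactamase reporter and co-expressed M1 receptor, stimulated with carbachol (final 1 uM, ~EC50), compound titration, 5 h at 37 °C. CCF4 loaded 1 h at RT; 460/530 nm ratio gave %activity and AC50.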"}},
  "note": "Results filed as inconclusive are left out. Values without a mark were called inactive. Active and inactive are the calls of the source. Unless noted, calls follow the shape of the dose curve; as a rule, active = well fitted curve in either direction with a large enough effect (not every such curve was filed as active); inconclusive = small, poorly fitted or top-dose-only effect, or another doubt; inactive = flat fitted curve, though single readings scatter.",
  "data": [
    {"molecule": "NC(=O)c1ccccc1O", "values": [
      {"measurement": "Potency", "setting": "[1]", "value": "> 92", "unit": "µM"},
      {"measurement": "Potency", "setting": "[2]", "value": "> 92", "unit": "µM"},
      {"measurement": "Potency", "setting": "[3]", "value": "> 92", "unit": "µM"},
      {"measurement": "Potency", "setting": "[4]", "value": "> 92", "unit": "µM"},
      {"measurement": "Potency", "setting": "[5]", "value": "> 92", "unit": "µM"},
      {"measurement": "Potency", "setting": "[6]", "value": "> 92", "unit": "µM"}
    ]},
    {"molecule": "Cl/C(=C\\n1cncn1)c1ccc(Cl)cc1Cl", "values": [
      {"measurement": "Potency", "setting": "[7]", "value": "0.0631 µM (active)"}
    ]},
    {"molecule": "COc1ccc(C(=O)c2ccccc2O)c(O)c1", "values": [
      {"measurement": "outcome", "setting": "[8]", "value": "inactive"},
      {"measurement": "activity change, negative = inhibition", "setting": "[9]", "value": -15.7, "unit": "%"}
    ]},
    {"molecule": "CC(=O)O[C@]1(C(C)=O)CC[C@H]2[C@@H]3C=C(Cl)C4=CC(=O)CC[C@]4(C)[C@H]3CC[C@@]21C", "values": [
      {"measurement": "outcome", "setting": "[8]", "value": "inactive"},
      {"measurement": "activity change, negative = inhibition", "setting": "[9]", "value": -29, "unit": "%"}
    ]},
    {"molecule": "COc1ccccc1N1CCN(CCCCNC(=O)c2ccc(-c3ccc(C(C)=O)cc3)cc2)CC1", "values": [
      {"measurement": "Potency", "setting": "[7]", "value": "25.1 µM (active)"}
    ]},
    {"molecule": "c1ccc(CC2=NCCN2)cc1", "values": [
      {"measurement": "outcome", "setting": "[8]", "value": "inactive"},
      {"measurement": "activity change, negative = inhibition", "setting": "[9]", "value": -12.4, "unit": "%"}
    ]}
  ]
}
